# PubChem BioAssay (Tox21)
# Values without a mark were called inactive. Results filed as inconclusive are left out. A call without a number means that no potency is given here. Calls of active or inactive are those of the source. Unless noted, the call rests on the fitted dose curve; in most records, active means well fitted curve in the direction sought with a large enough effect in the repeat runs; inconclusive means weak or mixed curves; inactive means no such curve, though single readings can be large; an effect the other way counts as inactive or inconclusive.
# Legend:
# [1] = target: Progesterone receptor (Homo sapiens) (UniProt P06401); test: qHTS assay to identify small molecule agonists of the progesterone receptor (PR) signaling pathway (AID 1346784; calls by dose curve; further: nearly all actives have a fitted effect of over 30% in size)
# Sequence of Progesterone receptor (Homo sapiens) (P06401 whole entry, looked up): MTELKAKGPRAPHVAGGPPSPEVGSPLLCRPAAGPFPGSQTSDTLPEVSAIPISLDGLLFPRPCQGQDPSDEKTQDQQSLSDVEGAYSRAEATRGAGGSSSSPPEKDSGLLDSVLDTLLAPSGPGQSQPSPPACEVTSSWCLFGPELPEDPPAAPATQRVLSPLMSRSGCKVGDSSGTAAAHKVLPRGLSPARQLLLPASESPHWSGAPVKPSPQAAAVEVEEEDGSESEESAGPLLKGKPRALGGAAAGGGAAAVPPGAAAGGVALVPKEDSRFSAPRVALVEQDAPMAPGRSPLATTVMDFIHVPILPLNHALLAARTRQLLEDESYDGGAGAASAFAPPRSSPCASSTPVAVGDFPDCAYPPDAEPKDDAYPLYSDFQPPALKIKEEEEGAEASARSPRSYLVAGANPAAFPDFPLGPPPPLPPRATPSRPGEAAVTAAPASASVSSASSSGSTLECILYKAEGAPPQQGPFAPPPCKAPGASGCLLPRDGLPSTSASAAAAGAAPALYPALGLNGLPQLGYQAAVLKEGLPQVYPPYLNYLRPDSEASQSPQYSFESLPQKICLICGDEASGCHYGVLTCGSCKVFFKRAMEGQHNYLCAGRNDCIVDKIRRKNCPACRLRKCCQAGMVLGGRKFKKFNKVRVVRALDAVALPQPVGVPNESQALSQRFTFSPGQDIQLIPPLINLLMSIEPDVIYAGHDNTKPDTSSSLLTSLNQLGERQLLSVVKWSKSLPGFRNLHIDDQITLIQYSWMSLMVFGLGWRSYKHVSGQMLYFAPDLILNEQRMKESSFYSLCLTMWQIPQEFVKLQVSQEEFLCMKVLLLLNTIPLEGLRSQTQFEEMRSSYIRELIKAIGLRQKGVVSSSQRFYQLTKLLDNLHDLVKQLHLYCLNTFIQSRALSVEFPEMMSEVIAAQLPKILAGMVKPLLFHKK
# Summary of the method: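 Agonist qHTS: compounds pinned onto 3,000 PR-UAS-bla HEK 293T cells per well in charcoal-stripped serum medium, 16hr at 37C, then beta-lactamase activity measured by LiveBLAzer FRET fluorescence after 2 hours at room temperature.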
# [2] = target: Progesterone receptor (Homo sapiens) (UniProt P06401); test: qHTS assay to identify small molecule antagonists of the progesterone receptor (PR) signaling pathway (AID 1346795; active means well fitted inhibition curve with a large enough effect in the signal ratio in the repeat runs, not every such curve was filed as active; the % refers to the signal ratio)
# Summary of the method: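 Antagonist mode with agonist R5020 at 1 nM final and 16 hr incubation at 37C. Reporter was beta-lactamase driven by UAS in HEK293T (PR-UAS-bla), 2% charcoal-stripped serum; signal from LiveBLAzer FRET substrate, 2 hr at room temperature.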
# [3] = qHTS assay to identify small molecule agonists of the progesterone receptor (PR) signaling pathway - cell viability counter screen (AID 1346799; calls by dose curve; further: nearly all actives have a fitted effect of over 45% in size)
# Summary of the method: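 Cytotoxicity measured by CellTiter-Glo luminescence (30 min, RT) in the same wells as the PR beta-lactamase agonist read. Those HEK293T cells had 16 h compound treatment at 37 C in 2% charcoal-stripped FBS medium.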
# [4] = qHTS assay to identify small molecule antagonists of the TGF-beta/Smad signaling pathway - cell viability counter screen (AID 1346824); further: nearly all actives have a fitted effect of over 50% in size
# Summary of the method: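 Cytotoxicity counter-screen run in the same wells as the beta-lactamase Smad reporter read: CellTiter-Glo luminescence after 30 min at room temperature. HEK 293T SBE-bla cells had 5 hr compound exposure at 37 C with TGF-beta1 (0.25 ng/mL stock).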
# [5] = qHTS assay to identify small molecule agonists of the TGF-beta/Smad signaling pathway - cell viability counter screen (AID 1346829); further: top concentration of the series differs between compounds; nearly all actives have a fitted effect of over 45% in size
# Summary of the method: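 Cytotoxicity counter screen: CellTiter-Glo luminescence (30 min, room temperature) measured in the SBE-bla HEK 293T reporter wells after 5 hr compound treatment at 37 C and the 2 hr substrate step.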
# [6] = qHTS assay to identify small molecule agonists of the TGF-beta/Smad signaling pathway (AID 1346859; active means well fitted activation curve with a large enough effect in the signal ratio in the repeat runs, not every such curve was filed as active; the % refers to the signal ratio; further: series mostly up to about 77 µM)
# Summary of the method: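 Fluorescence (ex 405 nm; em 460 and 530 nm) was read 2 h after LiveBLAzer FRET substrate at RT. The preceding compound treatment of overnight-plated SBE-bla HEK293T cells lasted 5 h at 37 C.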
# [7] = target: Thyrotropin-releasing hormone receptor (Homo sapiens) (UniProt P34981); test: qHTS assay to identify small molecule antagonists of the thyrotropin-releasing hormone receptor (TRHR) signaling pathway (AID 1346877; active means well fitted inhibition curve with a large enough effect in the repeat runs, not every such curve was filed as active; further: series mostly up to about 51 µM)
# Sequence of Thyrotropin-releasing hormone receptor (Homo sapiens) (P34981 whole entry, looked up): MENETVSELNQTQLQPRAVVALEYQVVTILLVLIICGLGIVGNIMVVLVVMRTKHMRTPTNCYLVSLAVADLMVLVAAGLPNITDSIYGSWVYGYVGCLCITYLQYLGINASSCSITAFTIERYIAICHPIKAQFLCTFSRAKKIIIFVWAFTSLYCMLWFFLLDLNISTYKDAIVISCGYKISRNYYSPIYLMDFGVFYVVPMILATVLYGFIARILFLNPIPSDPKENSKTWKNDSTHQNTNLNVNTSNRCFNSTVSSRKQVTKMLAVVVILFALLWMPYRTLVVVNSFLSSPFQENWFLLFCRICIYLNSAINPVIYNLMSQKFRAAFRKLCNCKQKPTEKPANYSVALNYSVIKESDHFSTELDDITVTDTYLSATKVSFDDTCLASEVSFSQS
# Summary of the method: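 HEK293/TRHR cells, 18 h, 37 °C; Ca2+ dye 2 h; cpd 5 min RT; TRH 1 nM final; fluorescence read 3 min, 1 s intervals; 15 concs, triplicate.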
# [8] = target: Thyrotropin-releasing hormone receptor (Homo sapiens) (UniProt P34981); test: qHTS assay to identify small molecule agonists of the thyrotropin-releasing hormone receptor (TRHR) signaling pathway (AID 1346891; calls by dose curve; further: series mostly up to about 58 µM)
# Summary of the method: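 Agonist-mode intracellular calcium readout: kinetic fluorescence over 3 min at 1 s intervals after compound addition to TRHR-HEK293 cells (18 h seeded, 2 h dye-loaded at 37 C). Fifteen concentrations, triplicates.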
# [9] = Human pregnane X receptor (PXR) small molecule agonists, qHTS cell viability counter screen (AID 1346977); further: nearly all actives have a fitted effect of over 50% in size
# Summary of the method: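 Same-well viability read: CellTiter-Fluor added after 23 hr compound exposure, fluorescence measured 1 hr later. Cells were PXR-Luc HepG2 seeded at 2,000/well in 5% charcoal-stripped FBS medium, rested 5 hr before dosing at 37 C.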
# [10] = Caspase-3/7 induction in HepG2 cells by small molecules, qHTS assay (AID 1346978); further: nearly all actives have a fitted effect of over 15% in size
# Summary of the method: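 Caspase-3/7 induction was measured by Caspase-Glo 3/7 luminescence (30 min, room temperature) after a 17 hr compound exposure of wild-type HepG2 cells seeded at 2,000 per well and pre-incubated 5 hr.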
# [11] = Caspase-3/7 induction in CHO-K1 cells by small molecules, qHTS assay (AID 1346980); further: nearly all actives have a fitted effect of over 15% in size
# Summary of the method: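 Luminescent Caspase-Glo 3/7 read (30min, room temperature) quantified apoptosis induction. Cells were wild-type CHO-K1, treated with compound for 17hr at 37 C and 5% CO2.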
# [12] = Caspase-3/7 induction in HepG2 cells by small molecules, qHTS cell viability counter screen (AID 1346981); further: series mostly up to about 92 µM; nearly all actives have a fitted effect of over 30% in size
# Summary of the method: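 Fluorescence read-out of live-cell protease activity (CellTiter-Fluor) after 1 hr with reagent. This was measured in the same wells as the caspase-3/7 luminescence, on HepG2 cells exposed to DMSO-dissolved compounds for 16 hr at 37 C.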
# [13] = target: Nuclear receptor subfamily 1 group I member 2 (Rattus norvegicus) (UniProt Q9R1A7); test: Rat pregnane X receptor (rPXR) activation by small molecules, qHTS assay (AID 1346983); details: rPXR luciferase reporter cells, One-Glo luminescence, 24 h; max activation: active compounds read high; further: nearly all actives have a fitted effect of over 20% in size
# Sequence of Nuclear receptor subfamily 1 group I member 2 (Rattus norvegicus) (Q9R1A7 whole entry, looked up): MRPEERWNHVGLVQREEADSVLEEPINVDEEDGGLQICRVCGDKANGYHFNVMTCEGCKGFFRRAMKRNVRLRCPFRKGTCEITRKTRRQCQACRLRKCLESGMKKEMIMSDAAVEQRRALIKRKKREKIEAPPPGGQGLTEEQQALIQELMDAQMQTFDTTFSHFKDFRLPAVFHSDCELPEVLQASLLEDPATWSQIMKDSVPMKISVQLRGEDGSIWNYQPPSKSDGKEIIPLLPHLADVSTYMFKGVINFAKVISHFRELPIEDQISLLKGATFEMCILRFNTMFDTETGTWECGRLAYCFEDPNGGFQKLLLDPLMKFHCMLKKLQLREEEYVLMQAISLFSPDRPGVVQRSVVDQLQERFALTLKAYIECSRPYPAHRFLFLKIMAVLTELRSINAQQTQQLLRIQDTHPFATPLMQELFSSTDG
# Summary of the method: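 Luminescent readout (One-Glo luciferase, 30 min room temperature) followed 24 hr compound treatment at 37 C of rPXR cells plated 2,000 per well and preincubated 5hr; qHTS format with compounds delivered in DMSO.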
# [14] = target: Nuclear receptor subfamily 1 group I member 2 (Homo sapiens) (UniProt O75469); test: CYP3A4 induction through human pregnane X receptor (PXR) by small molecules, qHTS assay (AID 1346984); further: nearly all actives have a fitted effect of over 40% in size
# Sequence of Nuclear receptor subfamily 1 group I member 2 (Homo sapiens) (O75469 whole entry, looked up): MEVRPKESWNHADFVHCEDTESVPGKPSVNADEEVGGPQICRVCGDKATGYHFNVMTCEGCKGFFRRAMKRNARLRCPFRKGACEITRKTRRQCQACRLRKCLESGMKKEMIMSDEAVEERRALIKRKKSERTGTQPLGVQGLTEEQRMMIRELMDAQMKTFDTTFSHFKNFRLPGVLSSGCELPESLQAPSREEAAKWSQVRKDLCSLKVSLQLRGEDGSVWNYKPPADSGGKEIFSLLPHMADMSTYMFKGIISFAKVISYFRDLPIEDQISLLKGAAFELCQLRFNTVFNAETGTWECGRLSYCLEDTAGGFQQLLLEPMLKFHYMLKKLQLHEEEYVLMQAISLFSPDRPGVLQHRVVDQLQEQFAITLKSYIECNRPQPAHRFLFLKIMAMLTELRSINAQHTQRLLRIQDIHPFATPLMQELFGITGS
# Summary of the method: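 HepG2-derived DPX-2 line carrying PXR plus a CYP3A4-promoter luciferase reporter; cells plated 5 hr, compound-exposed 24 hr at 37C. CYP3A4 activity probed with 3uM (final) Luciferin-IPA for 3hr, then luciferase read after One-Glo.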
# [15] = Caspase-3/7 induction in CHO-K1 cells by small molecules, qHTS cell viability counter screen (AID 1346979); further: nearly all actives have a fitted effect of over 35% in size; further: potency means the concentration at half of the fitted maximal effect
# Summary of the method: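 Cytotoxicity counter screen: CellTiter-Fluor added to compound-treated wild-type CHO-K1 cells at 16 h (37C, 5% CO2), fluorescence measured 1 h later; same wells as caspase-3/7 measurement.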
# [16] = target: Nuclear receptor subfamily 1 group I member 2 (Homo sapiens) (UniProt O75469); test: Human pregnane X receptor (PXR) small molecule agonists, qHTS assay (AID 1346982); further: nearly all actives have a fitted effect of over 35% in size; further: potency means the concentration at half of the fitted maximal effect
# Summary of the method: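 HepG2 PXR-Luc reporter line, 5% charcoal-stripped FBS; 5 hr pre-incubation, compound (DMSO) 24 hr at 37 C/5% CO2; ONE-Glo 30 min RT; luminescence read-out.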
# [17] = target: Cytochrome P450 2D6 (Homo sapiens) (UniProt P10635); test: Cytochrome P450 Family 2 Subfamily D Member 6 (CYP2D6) small molecule antagonists: luciferase reporter qHTS assay (AID 1671196); further: nearly all actives have a fitted effect of over 50% in size; further: potency means the concentration at half of the fitted maximal effect; on activity change, negative = inhibition: series mostly up to about 120 µM
# Sequence of Cytochrome P450 2D6 (Homo sapiens) (P10635 whole entry, looked up): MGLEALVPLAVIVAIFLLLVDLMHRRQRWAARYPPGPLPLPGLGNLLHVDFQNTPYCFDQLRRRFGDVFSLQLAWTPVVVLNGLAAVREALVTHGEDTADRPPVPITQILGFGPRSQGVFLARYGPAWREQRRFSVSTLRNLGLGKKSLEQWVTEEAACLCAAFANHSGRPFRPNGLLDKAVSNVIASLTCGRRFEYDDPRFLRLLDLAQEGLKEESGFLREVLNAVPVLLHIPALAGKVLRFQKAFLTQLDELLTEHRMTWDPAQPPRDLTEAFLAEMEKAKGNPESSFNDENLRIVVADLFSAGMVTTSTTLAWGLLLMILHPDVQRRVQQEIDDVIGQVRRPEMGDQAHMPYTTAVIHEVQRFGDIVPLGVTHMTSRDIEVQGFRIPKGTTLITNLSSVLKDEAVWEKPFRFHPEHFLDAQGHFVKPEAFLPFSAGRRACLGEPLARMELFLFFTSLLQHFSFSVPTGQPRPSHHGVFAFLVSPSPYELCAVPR
# Summary of the method: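 Luminogenic proluciferin substrate, CYP2D6 enzyme; 10 min RT preincubation with compound, NADPH regeneration system added, 1 h RT. Stop/detection reagent, 20 min RT, luminescence read (RLU). Signal proportional to CYP activity.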
# [18] = target: Cytochrome P450 2C9 (Homo sapiens) (UniProt P11712); test: Cytochrome P450 Family 2 Subfamily C Member 9 (CYP2C9) small molecule antagonists: luciferase reporter qHTS assay (AID 1671198); further: nearly all actives have a fitted effect of over 50% in size; further: potency means the concentration at half of the fitted maximal effect; on activity change, negative = inhibition: series mostly up to about 120 µM
# Sequence of Cytochrome P450 2C9 (Homo sapiens) (P11712 whole entry, looked up): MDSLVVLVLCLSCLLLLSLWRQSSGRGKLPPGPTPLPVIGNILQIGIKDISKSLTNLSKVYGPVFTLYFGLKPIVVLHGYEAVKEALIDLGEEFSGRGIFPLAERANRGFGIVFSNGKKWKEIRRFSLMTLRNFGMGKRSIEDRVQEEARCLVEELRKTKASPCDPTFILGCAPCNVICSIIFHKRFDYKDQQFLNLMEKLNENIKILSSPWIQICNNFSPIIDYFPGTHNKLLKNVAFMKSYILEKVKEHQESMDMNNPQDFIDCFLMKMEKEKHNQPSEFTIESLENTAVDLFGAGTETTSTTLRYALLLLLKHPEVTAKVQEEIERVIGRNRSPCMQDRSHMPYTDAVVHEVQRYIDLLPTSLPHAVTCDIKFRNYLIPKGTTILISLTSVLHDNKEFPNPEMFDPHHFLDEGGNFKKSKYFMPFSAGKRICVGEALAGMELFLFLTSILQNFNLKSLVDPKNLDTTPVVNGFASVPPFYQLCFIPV
# Summary of the method: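 Enzyme-substrate mix preincubated with compound 10 min at room temperature; reaction started with NADPH regeneration solution, 1 h 37C. Luminescent luciferin product read after 20 min detection reagent.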
# [19] = target: Cytochrome P450 2C19 (Homo sapiens) (UniProt P33261); test: Cytochrome P450 Family 2 Subfamily C Member 19 (CYP2C19) small molecule antagonists: luciferase reporter qHTS assay (AID 1671197); further: series mostly up to about 120 µM; nearly all actives have a fitted effect of over 65% in size
# Sequence of Cytochrome P450 2C19 (Homo sapiens) (P33261 whole entry, looked up): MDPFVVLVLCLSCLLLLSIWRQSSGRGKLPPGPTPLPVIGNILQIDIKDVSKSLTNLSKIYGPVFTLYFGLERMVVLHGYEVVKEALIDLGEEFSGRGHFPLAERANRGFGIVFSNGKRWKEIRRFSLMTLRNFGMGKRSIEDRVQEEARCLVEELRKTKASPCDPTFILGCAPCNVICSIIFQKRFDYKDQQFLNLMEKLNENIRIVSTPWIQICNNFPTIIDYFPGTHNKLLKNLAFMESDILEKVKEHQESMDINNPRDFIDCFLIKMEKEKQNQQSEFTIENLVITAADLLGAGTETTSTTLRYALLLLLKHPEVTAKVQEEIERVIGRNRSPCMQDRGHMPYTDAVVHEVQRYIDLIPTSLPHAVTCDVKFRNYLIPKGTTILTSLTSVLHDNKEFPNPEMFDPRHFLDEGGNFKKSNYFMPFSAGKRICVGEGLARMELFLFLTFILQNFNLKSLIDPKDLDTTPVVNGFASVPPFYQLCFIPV
# Summary of the method: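 Luminescent readout of CYP2C19 activity: luciferin product detected 20 min after adding detection reagent. Before that, compound and enzyme-substrate mix preincubated 10 min at room temperature; NADPH-regenerating system started a 1 h, 37C reaction. Ketoconazole as positive control.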
# [20] = qHTS assay to identify small molecule antagonists of the progesterone receptor (PR) signaling pathway - cell viability counter screen (AID 1346798)
# Summary of the method: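 Cytotoxicity read as CellTiter-Glo luminescence (30 min, room temperature) in the same wells as the beta-lactamase readout. HEK293T PR-UAS-bla cells in charcoal-stripped 2% FBS received compound and R5020, then 16 h at 37C, 5% CO2.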
compound,measurement,setting,value
C/C=C/C=N/NC(=O)c1ccncc1,outcome,[1],inactive
same,Potency,[2],inactive
same,Potency,[3],inactive
same,Potency,[4],inactive
same,Potency,[5],inactive
same,Potency,[6],inactive
same,Potency,[7],inactive
same,Potency,[8],inactive
same,Potency,[9],inactive
same,Potency,[10],inactive
same,Potency,[11],inactive
same,Potency,[12],inactive
same,max activation,[13],-3.54%
same,Potency,[14],inactive
CCCCOc1ccc(C(=O)CCN2CCCCC2)cc1,outcome,[1],inactive
same,Potency,[2],inactive
same,Potency,[3],inactive
same,Potency,[4],inactive
same,Potency,[5],inactive
same,Potency,[6],inactive
same,Potency,[7],inactive
same,Potency,[8],inactive
same,Potency,[10],inactive
same,Potency,[15],29.8 µM (active)
same,Potency,[11],inactive
same,Potency,[12],inactive
same,Potency,[16],6.68 µM (active)
same,max activation,[13],-1.67%
same,Potency,[14],inactive
same,Potency,[17],5.49 µM (active)
same,Potency,[18],17.4 µM (active)
Cc1c(C(=O)O)cccc1[N+](=O)[O-],outcome,[1],inactive
same,Potency,[2],inactive
same,Potency,[4],inactive
same,Potency,[5],inactive
same,Potency,[6],inactive
same,Potency,[7],inactive
same,Potency,[8],inactive
same,Potency,[9],inactive
same,Potency,[10],inactive
same,Potency,[15],inactive
same,Potency,[11],inactive
same,Potency,[12],inactive
same,Potency,[16],inactive
same,Potency,[17],inactive
same,Potency,[19],inactive
same,Potency,[18],inactive
[O]=[Zr],outcome,[1],inactive
same,Potency,[2],inactive
same,Potency,[3],inactive
same,Potency,[4],inactive
same,Potency,[6],inactive
same,Potency,[7],inactive
same,Potency,[8],inactive
same,Potency,[9],inactive
same,Potency,[10],inactive
same,Potency,[11],inactive
same,Potency,[12],inactive
same,Potency,[16],inactive
O=S(=O)(O)c1cc(S(=O)(=O)O)c2ccc3c(S(=O)(=O)O)cc(S(=O)(=O)O)c4ccc1c2c43,activation,[1],-0.344% [at 19 µM]
same,"activity change, negative = inhibition",[2],5.54% [at 18.9 µM]
same,"activity change, negative = cytotoxicity",[3],-11.2% [at 19 µM]
same,"activity change, negative = cytotoxicity",[5],10.3% [at 15.8 µM]
same,activation,[6],1.38% [at 15.8 µM]
same,"activity, negative = inhibition",[7],-5.39% [at 10.5 µM]
same,activation,[8],-0.321% [at 11.8 µM]
same,"activity change, negative = cytotoxicity",[9],3.17% [at 19 µM]
same,caspase activation,[10],0.784% [at 19 µM]
same,"activity change, negative = cytotoxicity",[15],5.57% [at 19 µM]
same,caspase-3/7 activation,[11],-0.007% [at 19 µM]
same,"activity change, negative = cytotoxicity",[12],6.28% [at 19 µM]
same,activation,[16],-3.44% [at 19 µM]
same,"activity change, negative = inhibition",[17],-11.8% [at 23.6 µM]
same,"activity change, negative = inhibition",[19],-18.9% [at 23.6 µM]
same,"activity change, negative = inhibition",[18],-1.93% [at 23.6 µM]
CSc1c(Cl)c(Cl)c(Cl)c(Cl)c1Cl,outcome,[1],inactive
same,Potency,[2],inactive
same,Potency,[20],inactive
same,Potency,[5],inactive
same,Potency,[6],inactive
same,Potency,[7],inactive
same,Potency,[8],inactive
same,Potency,[9],inactive
same,Potency,[10],inactive
same,Potency,[15],inactive
same,Potency,[11],inactive
same,Potency,[12],inactive
same,Potency,[16],68.2 µM (active)
same,Potency,[19],inactive
same,Potency,[18],inactive
COC(=O)CC#N,outcome,[1],inactive
same,Potency,[2],inactive
same,Potency,[3],inactive
same,Potency,[4],inactive
same,Potency,[5],inactive
same,Potency,[6],inactive
same,Potency,[7],inactive
same,Potency,[8],inactive
same,Potency,[9],inactive
same,Potency,[10],inactive
same,Potency,[15],inactive
same,Potency,[11],inactive
same,Potency,[12],inactive
same,Potency,[16],inactive
same,Potency,[18],inactive
